# ± gives the standard deviation of the averaged measurements.
# Test system: Renilla luciferase (RLuc)
# Test: residual bioluminescent signal relative to negative control without GSH; higher = less interference (more residual luciferase signal)
# Conditions: screening conditions buffer
# Description: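 Selected metal salts at 3-4 concentrations tested on purified FLuc, NLuc or RLuc in screening buffer with 0, 0.2 or 2 mM glutathione added; 10 min enzyme pre-incubation at RT, luminescence 10 min after substrate. Signal normalised to negative control without GSH (% N_VALUE); triplicate wells.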
# [1] = metal salt concentration 0.2 mM, glutathione 0 mM
# [2] = metal salt concentration 0.2 mM, glutathione 0.2 mM
# [3] = metal salt concentration 0.2 mM, glutathione 2 mM
# [4] = metal salt concentration 1 mM, glutathione 0 mM
# [5] = metal salt concentration 1 mM, glutathione 0.2 mM
# [6] = metal salt concentration 1 mM, glutathione 2 mM
smiles,measurement,setting,value
O=[N+]([O-])[O-].[Ag+] [silver nitrate],residual bioluminescent signal,"metal salt concentration 0.002 mM, glutathione 0 mM",116 ± 9.8%
same,residual bioluminescent signal,"metal salt concentration 0.002 mM, glutathione 0.2 mM",109 ± 15%
same,residual bioluminescent signal,"metal salt concentration 0.002 mM, glutathione 2 mM",165 ± 28%
same,residual bioluminescent signal,"metal salt concentration 0.0684 mM, glutathione 0 mM",49.2 ± 15%
same,residual bioluminescent signal,"metal salt concentration 0.0684 mM, glutathione 0.2 mM",115 ± 7.6%
same,residual bioluminescent signal,"metal salt concentration 0.0684 mM, glutathione 2 mM",160 ± 13%
same,residual bioluminescent signal,[1],5.26 ± 2.6%
same,residual bioluminescent signal,[2],119 ± 16%
same,residual bioluminescent signal,[3],174 ± 13%
same,residual bioluminescent signal,[4],2.52 ± 2%
same,residual bioluminescent signal,[5],102 ± 13%
same,residual bioluminescent signal,[6],171 ± 12%
O=[N+]([O-])[O-].O=[N+]([O-])[O-].[Cu+2] [copper(II) nitrate],residual bioluminescent signal,"metal salt concentration 0.1 mM, glutathione 0 mM",90.5 ± 7.6%
same,residual bioluminescent signal,"metal salt concentration 0.1 mM, glutathione 0.2 mM",101 ± 3.8%
same,residual bioluminescent signal,"metal salt concentration 0.1 mM, glutathione 2 mM",115 ± 12%
same,residual bioluminescent signal,"metal salt concentration 0.132 mM, glutathione 0 mM",79.1 ± 10%
same,residual bioluminescent signal,"metal salt concentration 0.132 mM, glutathione 0.2 mM",88.3 ± 16%
same,residual bioluminescent signal,"metal salt concentration 0.132 mM, glutathione 2 mM",135 ± 20%
same,residual bioluminescent signal,[1],107 ± 14%
same,residual bioluminescent signal,[2],98.8 ± 24%
same,residual bioluminescent signal,[3],120 ± 19%
same,residual bioluminescent signal,[4],2.29 ± 2.2%
same,residual bioluminescent signal,[5],27.7 ± 5.2%
same,residual bioluminescent signal,[6],122 ± 20%
O=[N+]([O-])[O-].O=[N+]([O-])[O-].[Zn+2] [zinc nitrate],residual bioluminescent signal,[4],112 ± 18%
same,residual bioluminescent signal,[5],116 ± 25%
same,residual bioluminescent signal,[6],158 ± 11%
same,residual bioluminescent signal,"metal salt concentration 2.5 mM, glutathione 0 mM",104 ± 9.8%
same,residual bioluminescent signal,"metal salt concentration 2.5 mM, glutathione 0.2 mM",110 ± 13%
same,residual bioluminescent signal,"metal salt concentration 2.5 mM, glutathione 2 mM",110 ± 6.2%
same,residual bioluminescent signal,"metal salt concentration 4.13 mM, glutathione 0 mM",89.4 ± 5%
same,residual bioluminescent signal,"metal salt concentration 4.13 mM, glutathione 0.2 mM",96.3 ± 13%
same,residual bioluminescent signal,"metal salt concentration 4.13 mM, glutathione 2 mM",46.9 ± 19%
same,residual bioluminescent signal,"metal salt concentration 10 mM, glutathione 0 mM",2.06 ± 0.69%
same,residual bioluminescent signal,"metal salt concentration 10 mM, glutathione 0.2 mM",4.57 ± 0.79%
same,residual bioluminescent signal,"metal salt concentration 10 mM, glutathione 2 mM",2.74 ± 2.1%
